Source: article PMC5540273 (PLoS ONE, 2017)

Legend:
Conditions in all cases: concentration: 1 μM, replicates: in singlicate; n = 1
MTOR = tested on: MTOR
MUSK = tested on: MUSK
MYLK2 = tested on: MYLK2
MYLK4 = tested on: MYLK4
MYLK = tested on: MYLK
MYO3A = tested on: MYO3A
MYO3B = tested on: MYO3B
NDR1 = tested on: T1, NDR1
T1 construct: gene STK38

NDR2 = tested on: NDR2
NEK10 = tested on: NEK10
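Note: KINOMEscan kinase panel screen.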

Q: For `Cc1ccc(S(=O)(=O)Nc2ccc(Nc3nccc(Nc4cccc5[nH]ncc45)n3)cc2)cc1` [GSK581271], which “%Inh” value (MTOR) is on record?
A: Its value is 5%.

Q: And the “%Inh” value (MUSK)?
A: Its value is 12%.

Q: And the “%Inh” value (MYLK2)?
A: Its value is 17%.

Q: And the “%Inh” value (MYLK4)?
A: The value was 50%.

Q: What about the “%Inh” value (MYLK) of the same compound?
A: The value was 0%.

Q: What about the “%Inh” value (MYO3A) of the same compound?
A: Its value is 9%.

Q: And the “%Inh” value (MYO3B)?
A: Its value is 0%.

Q: And the “%Inh” value (NDR1)?
A: Its value is 0%.

Q: What about the “%Inh” value (NDR2) of the same compound?
A: Its value is 0%.

Q: What about the “%Inh” value (NEK10) of the same compound?
A: Its value is 3%.

Q: What does the source list for `Cc1ccc(C(=O)Nc2ccc(Nc3ccnc4cc(-c5nccs5)ccc34)cc2O)cc1.Cl` [GW494702]?
A: %Inh (MTOR): 6%; %Inh (MUSK): 4%; %Inh (MYLK2): 11%; %Inh (MYLK4): 0%; %Inh (MYLK): 0%; %Inh (MYO3A): 34%; %Inh (MYO3B): 6%; %Inh (NDR1): 2%; %Inh (NDR2): 9%; %Inh (NEK10): 0%

Q: What does the source list for `COc1cc2c(cc1OCCN1CCNCC1)ncc1c3ccc(C#N)cc3[nH]c21`?
A: %Inh (MTOR): 19%; %Inh (MUSK): 0%; %Inh (MYLK2): 68%; %Inh (MYLK4): 70%; %Inh (MYLK): 47%; %Inh (MYO3A): 0%; %Inh (MYO3B): 0%; %Inh (NDR1): 3%; %Inh (NDR2): 0%; %Inh (NEK10): 20%

Q: What does the source list for `COc1ccc(-c2coc3ccc(-c4nnc(SCc5ccc(OC)c(C(F)(F)F)c5)o4)cc23)cc1`?
A: %Inh (MTOR): 0%; %Inh (MUSK): 1%; %Inh (MYLK2): 0%; %Inh (MYLK4): 0%; %Inh (MYLK): 15%; %Inh (MYO3A): 8%; %Inh (MYO3B): 36%; %Inh (NDR1): 20%; %Inh (NDR2): 0%; %Inh (NEK10): 0%

Q: Which “%Inh” value (MTOR) does the source give for `C[C@@H]1CC[C@@H](C(=O)Nc2ccccc2)CN1c1cc(-c2ccc3c(N)n[nH]c3c2)nc(N)n1` [GSK2286062] here?
A: The value was 0%.

Q: What about the “%Inh” value (MUSK) of the same compound?
A: Its value is 0%.

Q: And the “%Inh” value (MYLK2)?
A: The value was 0%.

Q: And the “%Inh” value (MYLK4)?
A: Its value is 5%.

Q: And the “%Inh” value (MYLK)?
A: Its value is 15%.

Q: And the “%Inh” value (MYO3A)?
A: The value was 33%.

Q: And the “%Inh” value (MYO3B)?
A: Its value is 0%.

Q: What about the “%Inh” value (NDR1) of the same compound?
A: Its value is 13%.

Q: And the “%Inh” value (NDR2)?
A: Its value is 0%.

Q: And the “%Inh” value (NEK10)?
A: Its value is 7%.

Q: How did the “%Inh” value (MTOR) turn out when `Cc1cccc(NC(=O)Nc2ccc(Oc3ncnc4ccn(C)c34)cc2)c1` was run?
A: The value was 26%.

Q: What about the “%Inh” value (MUSK) of the same compound?
A: Its value is 17%.

Q: What about the “%Inh” value (MYLK2) of the same compound?
A: Its value is 0%.

Q: What about the “%Inh” value (MYLK4) of the same compound?
A: The value was 0%.

Q: What about the “%Inh” value (MYLK) of the same compound?
A: The value was 0%.

Q: And the “%Inh” value (MYO3A)?
A: The value was 0%.

Q: And the “%Inh” value (MYO3B)?
A: Its value is 5%.

Q: And the “%Inh” value (NDR1)?
A: Its value is 30%.

Q: And the “%Inh” value (NDR2)?
A: Its value is 0%.

Q: What about the “%Inh” value (NEK10) of the same compound?
A: Its value is 0%.

Q: How did the “%Inh” value (MTOR) turn out when `FC(F)(F)c1ccc(/C=C/c2cncnc2Nc2ccc3[nH]c(Cc4ccccc4)nc3c2)cc1` [GW709199] was run?
A: Its value is 28%.

Q: What about the “%Inh” value (MUSK) of the same compound?
A: Its value is 15%.

Q: And the “%Inh” value (MYLK2)?
A: The value was 2%.

Q: What about the “%Inh” value (MYLK4) of the same compound?
A: Its value is 25%.

Q: What about the “%Inh” value (MYLK) of the same compound?
A: The value was 15%.

Q: What about the “%Inh” value (MYO3A) of the same compound?
A: The value was 0%.

Q: What about the “%Inh” value (MYO3B) of the same compound?
A: Its value is 30%.

Q: What about the “%Inh” value (NDR1) of the same compound?
A: The value was 21%.

Q: And the “%Inh” value (NDR2)?
A: The value was 0%.

Q: What about the “%Inh” value (NEK10) of the same compound?
A: The value was 0%.

Q: How did the “%Inh” value (MTOR) turn out when `COc1cc(Nc2nccc(-c3c(-c4cccc(NC(=O)c5c(F)cccc5F)c4)nn4ncccc34)n2)cc(OC)c1OC` [GSK327238] was run?
A: The value was 8%.

Q: What about the “%Inh” value (MUSK) of the same compound?
A: Its value is 25%.

Q: And the “%Inh” value (MYLK2)?
A: The value was 10%.

Q: What about the “%Inh” value (MYLK4) of the same compound?
A: Its value is 7%.

Q: And the “%Inh” value (MYLK)?
A: Its value is 9%.

Q: And the “%Inh” value (MYO3A)?
A: Its value is 38%.

Q: What about the “%Inh” value (MYO3B) of the same compound?
A: The value was 40%.

Q: What about the “%Inh” value (NDR1) of the same compound?
A: The value was 20%.

Q: And the “%Inh” value (NDR2)?
A: The value was 0%.

Q: And the “%Inh” value (NEK10)?
A: The value was 15%.

Q: Which results are given for `O=C(Nc1cccc(Oc2ccc3nc(NC(=O)C4CC4)cn3n2)c1)c1ccccc1C(F)(F)F`?
A: %Inh (MTOR): 15%; %Inh (MUSK): 11%; %Inh (MYLK2): 0%; %Inh (MYLK4): 0%; %Inh (MYLK): 10%; %Inh (MYO3A): 0%; %Inh (MYO3B): 0%; %Inh (NDR1): 26%; %Inh (NDR2): 0%; %Inh (NEK10): 0%

Q: With `CSc1cccc2c(-c3ccncn3)c(-c3ccc(F)cc3)nn12` [GW514786] as the compound, how does the “%Inh” value (MTOR) read?
A: Its value is 24%.

Q: What about the “%Inh” value (MUSK) of the same compound?
A: Its value is 7%.

Q: What about the “%Inh” value (MYLK2) of the same compound?
A: Its value is 0%.

Q: What about the “%Inh” value (MYLK4) of the same compound?
A: The value was 0%.

Q: And the “%Inh” value (MYLK)?
A: The value was 23%.

Q: And the “%Inh” value (MYO3A)?
A: The value was 13%.

Q: What about the “%Inh” value (MYO3B) of the same compound?
A: Its value is 0%.

Q: And the “%Inh” value (NDR1)?
A: Its value is 13%.

Q: What about the “%Inh” value (NDR2) of the same compound?
A: Its value is 12%.

Q: What about the “%Inh” value (NEK10) of the same compound?
A: The value was 2%.

Q: `CCCCc1nn2ncccc2c1-c1ccnc(Nc2ccc(N3CCN(C)CC3)cc2)n1` [GW684941] was tested. Which “%Inh” value (MTOR) did it give?
A: The value was 16%.

Q: And the “%Inh” value (MUSK)?
A: The value was 98.2%.

Q: What about the “%Inh” value (MYLK2) of the same compound?
A: The value was 41%.

Q: And the “%Inh” value (MYLK4)?
A: The value was 26%.

Q: What about the “%Inh” value (MYLK) of the same compound?
A: The value was 4%.

Q: And the “%Inh” value (MYO3A)?
A: The value was 0%.

Q: And the “%Inh” value (MYO3B)?
A: The value was 0%.

Q: What about the “%Inh” value (NDR1) of the same compound?
A: Its value is 18%.

Q: What about the “%Inh” value (NDR2) of the same compound?
A: The value was 0%.

Q: And the “%Inh” value (NEK10)?
A: Its value is 65%.

Q: With `O=C(Nc1cccc(-c2nn3ncccc3c2-c2ccnc(Nc3ccccc3)n2)c1)c1c(F)cccc1F` [GSK198271] as the compound, how does the “%Inh” value (MTOR) read?
A: The value was 10%.

Q: And the “%Inh” value (MUSK)?
A: Its value is 4%.

Q: And the “%Inh” value (MYLK2)?
A: The value was 0%.

Q: And the “%Inh” value (MYLK4)?
A: Its value is 0%.

Q: And the “%Inh” value (MYLK)?
A: Its value is 7%.

Q: And the “%Inh” value (MYO3A)?
A: The value was 6%.

Q: And the “%Inh” value (MYO3B)?
A: The value was 30%.

Q: And the “%Inh” value (NDR1)?
A: The value was 11%.

Q: And the “%Inh” value (NDR2)?
A: The value was 0%.

Q: What about the “%Inh” value (NEK10) of the same compound?
A: Its value is 0%.

Q: With `COCCOCCOc1cc2ncc3c4ccc(C#N)cc4[nH]c3c2cc1OC` as the compound, how does the “%Inh” value (MTOR) read?
A: Its value is 0%.

Q: What about the “%Inh” value (MUSK) of the same compound?
A: The value was 6%.

Q: What about the “%Inh” value (MYLK2) of the same compound?
A: Its value is 54%.

Q: And the “%Inh” value (MYLK4)?
A: Its value is 72%.

Q: What about the “%Inh” value (MYLK) of the same compound?
A: The value was 33%.

Q: What about the “%Inh” value (MYO3A) of the same compound?
A: The value was 10%.

Q: And the “%Inh” value (MYO3B)?
A: Its value is 0%.

Q: And the “%Inh” value (NDR1)?
A: The value was 60%.

Q: What about the “%Inh” value (NDR2) of the same compound?
A: Its value is 0%.

Q: What about the “%Inh” value (NEK10) of the same compound?
A: Its value is 0%.

Q: For `Cn1cc(-c2ccc3c(c2)CCN3C(=O)Cc2cccc(F)c2)c2c(N)ncnc21` [GSK2603358], which “%Inh” value (MTOR) is on record?
A: The value was 16%.

Q: What about the “%Inh” value (MUSK) of the same compound?
A: The value was 5%.

Q: What about the “%Inh” value (MYLK2) of the same compound?
A: The value was 83%.

Q: And the “%Inh” value (MYLK4)?
A: The value was 0%.

Q: What about the “%Inh” value (MYLK) of the same compound?
A: The value was 18%.

Q: What about the “%Inh” value (MYO3A) of the same compound?
A: Its value is 51%.

Q: What about the “%Inh” value (MYO3B) of the same compound?
A: Its value is 5%.

Q: What about the “%Inh” value (NDR1) of the same compound?
A: The value was 0%.

Q: What about the “%Inh” value (NDR2) of the same compound?
A: Its value is 7%.

Q: And the “%Inh” value (NEK10)?
A: Its value is 22%.

Q: Which results are given for `CCS(=O)(=O)c1ccc(OC)c(Nc2nccc(-c3c(-c4cccc(NC(=O)c5c(F)cccc5F)c4)nn4ncccc34)n2)c1` [GSK326180]?
A: %Inh (MTOR): 15%; %Inh (MUSK): 11%; %Inh (MYLK2): 9%; %Inh (MYLK4): 2%; %Inh (MYLK): 17%; %Inh (MYO3A): 30%; %Inh (MYO3B): 6%; %Inh (NDR1): 0%; %Inh (NDR2): 0%; %Inh (NEK10): 21%

Q: Which results are given for `Cl.Cl.NCC(C(=O)Nc1cc(Br)c(-c2ccnc3[nH]ccc23)s1)c1ccccc1` (stereo not shown) [GSK1269851]?
A: %Inh (MTOR): 26%; %Inh (MUSK): 1%; %Inh (MYLK2): 56%; %Inh (MYLK4): 99.8%; %Inh (MYLK): 37%; %Inh (MYO3A): 0%; %Inh (MYO3B): 0%; %Inh (NDR1): 70%; %Inh (NDR2): 13%; %Inh (NEK10): 12%
